# Laboratory results as given in article PMC7862700, “An all-to-all approach to the identification of sequence-specific readers for epigenetic DNA modifications on cytosine”.
# What was measured:
# Assay in all cases: DAPPL (digital affinity profiling via proximity ligation, sequencing); 10 mM Tris-HCl pH 7.5, 50 mM NaCl, 1 mM DTT, 4% glycerol, room temperature, 30 min; GST-TFs on glutathione beads, 16-mer random dsDNA library, 0.1% formaldehyde crosslink after washing; high values mean tight binding
# [1] = target: T1, FEV (Homo sapiens, UniProt Q99581 1-238); conditions: protein: recombinant; tags: N-terminal GST; dsDNA, one strand shown
# T1 sequence: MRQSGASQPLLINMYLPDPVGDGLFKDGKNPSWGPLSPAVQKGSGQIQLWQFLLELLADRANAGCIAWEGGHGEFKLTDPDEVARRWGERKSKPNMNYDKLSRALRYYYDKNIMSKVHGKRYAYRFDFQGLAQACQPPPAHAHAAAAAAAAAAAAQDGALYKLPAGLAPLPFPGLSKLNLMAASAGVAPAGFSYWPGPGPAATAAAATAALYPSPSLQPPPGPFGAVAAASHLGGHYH
# Summary of the method: (§1)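 Binding signal is each hexamer's read frequency for a factor divided by its frequency in the tag-only sample. The factors were GST-fused human transcription factors from yeast, captured on glutathione beads, DNA-barcoded and pooled with that sample. Pools were incubated with 200 nmole of a random double-stranded 16-mer DNA library in Tris/NaCl/DTT/glycerol buffer at room temperature for 30 min, then washed, crosslinked with 0.1% formaldehyde, proximity-ligated with BsaI/T4 ligase (1 h, 37 °C), PCR-amplified and sequenced on an Illumina NextSeq500.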
# [2] = target: ETV5 (Homo sapiens, UniProt P41161 1-510); conditions: protein: recombinant; tags: N-terminal GST; dsDNA, one strand shown
# Summary of the method: as §1
# [3] = target: HSF1 (Homo sapiens, UniProt Q00613 1-529); conditions: protein: recombinant; tags: N-terminal GST; chain copies: 3; dsDNA, one strand shown
# Summary of the method: as §1
# [4] = target: T2, SPIC (Homo sapiens, UniProt Q8N5J4 1-248); conditions: protein: recombinant; tags: N-terminal GST; dsDNA, one strand shown
# T2 sequence: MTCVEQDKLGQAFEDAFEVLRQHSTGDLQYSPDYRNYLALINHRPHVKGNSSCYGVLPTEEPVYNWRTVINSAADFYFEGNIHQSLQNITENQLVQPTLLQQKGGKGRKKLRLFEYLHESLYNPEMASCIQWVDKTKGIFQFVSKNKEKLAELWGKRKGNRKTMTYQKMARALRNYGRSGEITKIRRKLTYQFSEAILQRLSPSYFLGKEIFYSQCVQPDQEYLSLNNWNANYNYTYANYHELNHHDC
# Summary of the method: as §1
# [5] = target: ELF4 (Homo sapiens, UniProt Q99607 1-663); conditions: protein: recombinant; tags: N-terminal GST; dsDNA, one strand shown
# Summary of the method: as §1
# [6] = target: T3, ELK4 (Homo sapiens, UniProt P28324-2 1-405); conditions: protein: recombinant; tags: N-terminal GST; dsDNA, one strand shown
# T3 sequence: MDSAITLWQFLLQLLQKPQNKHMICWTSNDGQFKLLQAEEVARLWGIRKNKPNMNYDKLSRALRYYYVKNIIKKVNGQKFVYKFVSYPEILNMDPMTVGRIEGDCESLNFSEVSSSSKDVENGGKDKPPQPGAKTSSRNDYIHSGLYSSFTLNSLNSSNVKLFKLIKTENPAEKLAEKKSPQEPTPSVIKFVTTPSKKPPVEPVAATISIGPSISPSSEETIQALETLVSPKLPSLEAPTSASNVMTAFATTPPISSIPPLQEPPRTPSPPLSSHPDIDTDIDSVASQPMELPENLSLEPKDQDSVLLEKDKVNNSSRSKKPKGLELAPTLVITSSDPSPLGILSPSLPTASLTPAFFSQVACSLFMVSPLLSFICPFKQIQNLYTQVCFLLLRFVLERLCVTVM
# Summary of the method: as §1
# [7] = target: T4, ETV2 (Homo sapiens, UniProt O00321 1-342); conditions: protein: recombinant; tags: N-terminal GST; dsDNA, one strand shown
# T4 sequence: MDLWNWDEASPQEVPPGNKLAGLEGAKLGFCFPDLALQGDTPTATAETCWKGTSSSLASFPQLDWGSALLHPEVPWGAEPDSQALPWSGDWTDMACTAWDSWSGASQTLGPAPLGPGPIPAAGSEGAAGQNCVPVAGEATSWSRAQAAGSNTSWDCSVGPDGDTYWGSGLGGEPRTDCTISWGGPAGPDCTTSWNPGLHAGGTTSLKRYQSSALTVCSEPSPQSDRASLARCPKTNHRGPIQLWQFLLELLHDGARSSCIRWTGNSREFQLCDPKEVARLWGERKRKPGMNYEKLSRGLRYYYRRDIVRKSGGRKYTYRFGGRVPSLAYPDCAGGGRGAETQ
# Summary of the method: as §1
# [8] = target: T5, ELF3 (Homo sapiens, UniProt P78545 1-371); conditions: protein: recombinant; tags: N-terminal GST; dsDNA, one strand shown
# T5 sequence: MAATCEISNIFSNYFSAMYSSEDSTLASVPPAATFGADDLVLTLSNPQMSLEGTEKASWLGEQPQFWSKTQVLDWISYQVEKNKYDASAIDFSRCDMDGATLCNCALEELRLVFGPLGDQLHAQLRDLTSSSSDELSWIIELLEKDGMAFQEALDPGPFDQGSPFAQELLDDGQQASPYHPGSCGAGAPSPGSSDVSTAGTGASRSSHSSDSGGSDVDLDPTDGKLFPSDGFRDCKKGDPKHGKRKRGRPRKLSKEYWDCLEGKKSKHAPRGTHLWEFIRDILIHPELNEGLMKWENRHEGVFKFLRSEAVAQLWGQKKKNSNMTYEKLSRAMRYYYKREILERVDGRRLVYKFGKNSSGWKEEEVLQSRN
# Summary of the method: as §1
# [9] = target: CRX (Homo sapiens, UniProt O43186 1-299); conditions: protein: recombinant; tags: N-terminal GST; dsDNA, one strand shown
# Summary of the method: as §1
# [10] = target: ETV1 (Homo sapiens, UniProt P50549 1-477); conditions: protein: recombinant; tags: N-terminal GST; dsDNA, one strand shown
# Summary of the method: as §1
# [11] = target: T6, ERF (Homo sapiens, UniProt P50548 1-548); conditions: protein: recombinant; tags: N-terminal GST; dsDNA, one strand shown
# T6 sequence: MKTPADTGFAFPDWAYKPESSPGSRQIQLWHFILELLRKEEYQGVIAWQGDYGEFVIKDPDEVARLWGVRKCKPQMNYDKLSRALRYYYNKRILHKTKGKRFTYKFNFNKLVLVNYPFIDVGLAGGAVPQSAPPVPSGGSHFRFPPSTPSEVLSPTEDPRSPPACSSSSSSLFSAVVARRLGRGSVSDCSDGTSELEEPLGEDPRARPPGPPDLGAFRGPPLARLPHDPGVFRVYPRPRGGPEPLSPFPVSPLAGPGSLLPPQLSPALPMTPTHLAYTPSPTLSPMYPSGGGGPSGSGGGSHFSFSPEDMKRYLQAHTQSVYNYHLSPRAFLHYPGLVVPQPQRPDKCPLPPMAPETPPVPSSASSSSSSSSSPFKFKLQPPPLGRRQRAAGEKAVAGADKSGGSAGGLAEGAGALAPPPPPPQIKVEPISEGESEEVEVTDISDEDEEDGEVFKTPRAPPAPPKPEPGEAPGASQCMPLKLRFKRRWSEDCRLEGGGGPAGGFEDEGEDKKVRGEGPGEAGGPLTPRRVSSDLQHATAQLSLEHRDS
# Summary of the method: as §1
# [12] = target: T7, ETV3L (Homo sapiens, UniProt Q6ZN32 1-361); conditions: protein: recombinant; tags: N-terminal GST; dsDNA, one strand shown
# T7 sequence: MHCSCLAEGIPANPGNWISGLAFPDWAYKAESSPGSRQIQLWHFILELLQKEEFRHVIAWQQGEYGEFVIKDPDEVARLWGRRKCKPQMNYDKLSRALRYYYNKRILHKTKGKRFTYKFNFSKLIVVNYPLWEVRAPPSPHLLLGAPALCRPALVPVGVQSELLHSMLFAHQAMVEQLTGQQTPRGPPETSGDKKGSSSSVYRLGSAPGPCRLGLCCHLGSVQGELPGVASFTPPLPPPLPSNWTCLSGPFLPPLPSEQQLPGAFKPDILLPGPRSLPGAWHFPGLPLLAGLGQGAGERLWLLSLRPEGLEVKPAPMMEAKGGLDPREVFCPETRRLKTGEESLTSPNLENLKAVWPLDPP
# Summary of the method: as §1
# [13] = target: T8, ETS2 (Homo sapiens, UniProt P15036 1-469); conditions: protein: recombinant; tags: N-terminal GST; dsDNA, one strand shown
# T8 sequence: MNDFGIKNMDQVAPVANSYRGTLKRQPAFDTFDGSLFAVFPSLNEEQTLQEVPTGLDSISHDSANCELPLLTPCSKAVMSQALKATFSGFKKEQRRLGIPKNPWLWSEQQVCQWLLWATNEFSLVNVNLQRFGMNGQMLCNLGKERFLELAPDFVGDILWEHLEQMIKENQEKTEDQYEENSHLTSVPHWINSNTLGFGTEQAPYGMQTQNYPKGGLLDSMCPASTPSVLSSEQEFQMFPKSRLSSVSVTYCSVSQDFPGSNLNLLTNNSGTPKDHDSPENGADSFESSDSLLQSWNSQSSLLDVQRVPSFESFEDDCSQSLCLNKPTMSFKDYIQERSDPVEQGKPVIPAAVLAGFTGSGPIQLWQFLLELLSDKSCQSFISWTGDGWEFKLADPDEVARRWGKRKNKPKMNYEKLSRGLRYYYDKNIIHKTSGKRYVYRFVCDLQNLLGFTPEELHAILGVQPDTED
# Summary of the method: as §1
# [14] = target: T9, SPDEF (Homo sapiens, UniProt O95238 1-335); conditions: protein: recombinant; tags: N-terminal GST; dsDNA, one strand shown
# T9 sequence: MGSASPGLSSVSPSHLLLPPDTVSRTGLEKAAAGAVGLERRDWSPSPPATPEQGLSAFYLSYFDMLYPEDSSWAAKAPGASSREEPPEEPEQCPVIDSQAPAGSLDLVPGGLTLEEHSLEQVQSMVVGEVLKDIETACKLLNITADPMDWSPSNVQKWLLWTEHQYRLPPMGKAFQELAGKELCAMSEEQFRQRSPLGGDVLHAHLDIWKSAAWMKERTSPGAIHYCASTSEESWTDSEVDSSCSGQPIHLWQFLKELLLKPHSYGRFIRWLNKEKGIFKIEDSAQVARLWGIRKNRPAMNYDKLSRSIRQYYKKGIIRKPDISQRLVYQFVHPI
# Summary of the method: as §1
# [15] = target: T10, ETV7 (Homo sapiens, UniProt Q9Y603 1-341); conditions: protein: recombinant; tags: N-terminal GST; dsDNA, one strand shown
# T10 sequence: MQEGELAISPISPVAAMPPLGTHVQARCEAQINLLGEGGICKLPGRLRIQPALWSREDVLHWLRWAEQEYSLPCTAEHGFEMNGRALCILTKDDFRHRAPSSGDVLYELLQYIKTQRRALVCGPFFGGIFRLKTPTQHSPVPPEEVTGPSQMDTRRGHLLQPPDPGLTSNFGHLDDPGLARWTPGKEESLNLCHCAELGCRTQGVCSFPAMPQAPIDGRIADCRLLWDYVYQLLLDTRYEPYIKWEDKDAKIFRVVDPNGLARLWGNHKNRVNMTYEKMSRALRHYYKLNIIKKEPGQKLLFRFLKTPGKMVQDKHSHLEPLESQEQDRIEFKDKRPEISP
# Summary of the method: as §1
# [16] = target: T11, ELF5 (Homo sapiens, UniProt Q9UKW6-2 1-255); conditions: protein: recombinant; tags: N-terminal GST; dsDNA, one strand shown
# T11 sequence: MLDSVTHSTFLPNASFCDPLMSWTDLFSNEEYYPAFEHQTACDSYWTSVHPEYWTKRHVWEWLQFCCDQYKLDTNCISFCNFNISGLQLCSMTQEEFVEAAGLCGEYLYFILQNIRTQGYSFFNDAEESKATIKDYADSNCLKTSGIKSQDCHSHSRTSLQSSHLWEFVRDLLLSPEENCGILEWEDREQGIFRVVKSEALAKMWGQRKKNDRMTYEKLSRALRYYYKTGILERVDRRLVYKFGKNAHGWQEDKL
# Summary of the method: as §1
# [17] = target: T12, ETV3 (Homo sapiens, UniProt P41162-2 1-143); conditions: protein: recombinant; tags: N-terminal GST; dsDNA, one strand shown
# T12 sequence: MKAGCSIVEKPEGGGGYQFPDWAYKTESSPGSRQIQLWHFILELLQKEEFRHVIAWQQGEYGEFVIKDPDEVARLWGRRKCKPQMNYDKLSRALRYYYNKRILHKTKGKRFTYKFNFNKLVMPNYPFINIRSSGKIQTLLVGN
# Summary of the method: as §1
# [18] = target: ETV6 (Homo sapiens, UniProt P41212 1-452); conditions: protein: recombinant; tags: N-terminal GST; dsDNA, one strand shown
# Summary of the method: as §1
# ETV6, sequence (P41212 whole entry): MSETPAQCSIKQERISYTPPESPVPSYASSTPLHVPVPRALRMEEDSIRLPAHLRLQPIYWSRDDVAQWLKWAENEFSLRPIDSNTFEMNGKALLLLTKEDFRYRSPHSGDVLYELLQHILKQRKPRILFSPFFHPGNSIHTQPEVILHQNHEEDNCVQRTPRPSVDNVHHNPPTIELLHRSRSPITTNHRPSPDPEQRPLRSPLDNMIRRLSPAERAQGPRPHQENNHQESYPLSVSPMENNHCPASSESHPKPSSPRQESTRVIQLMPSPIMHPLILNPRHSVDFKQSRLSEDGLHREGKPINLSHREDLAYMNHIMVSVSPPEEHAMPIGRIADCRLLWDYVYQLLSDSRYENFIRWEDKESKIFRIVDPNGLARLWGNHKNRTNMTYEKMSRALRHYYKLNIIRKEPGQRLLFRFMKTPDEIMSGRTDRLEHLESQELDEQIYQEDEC
# ELF4, sequence (Q99607 whole entry): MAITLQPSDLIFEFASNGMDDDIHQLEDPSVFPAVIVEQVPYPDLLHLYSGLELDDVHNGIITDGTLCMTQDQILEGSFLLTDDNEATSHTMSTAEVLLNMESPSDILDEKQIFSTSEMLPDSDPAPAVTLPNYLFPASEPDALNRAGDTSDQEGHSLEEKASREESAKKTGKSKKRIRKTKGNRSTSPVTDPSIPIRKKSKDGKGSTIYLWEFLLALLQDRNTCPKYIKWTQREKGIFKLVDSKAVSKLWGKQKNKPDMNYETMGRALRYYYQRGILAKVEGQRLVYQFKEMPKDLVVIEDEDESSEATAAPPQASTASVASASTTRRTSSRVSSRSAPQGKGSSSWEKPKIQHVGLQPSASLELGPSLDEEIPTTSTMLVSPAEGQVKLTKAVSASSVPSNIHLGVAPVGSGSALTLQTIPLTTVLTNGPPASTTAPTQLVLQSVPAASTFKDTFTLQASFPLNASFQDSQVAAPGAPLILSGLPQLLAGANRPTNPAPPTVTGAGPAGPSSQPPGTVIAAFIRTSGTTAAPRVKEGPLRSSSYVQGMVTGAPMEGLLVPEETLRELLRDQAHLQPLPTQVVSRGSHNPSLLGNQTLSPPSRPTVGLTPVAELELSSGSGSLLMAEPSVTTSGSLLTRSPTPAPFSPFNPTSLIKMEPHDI
# ETV1, sequence (P50549 whole entry): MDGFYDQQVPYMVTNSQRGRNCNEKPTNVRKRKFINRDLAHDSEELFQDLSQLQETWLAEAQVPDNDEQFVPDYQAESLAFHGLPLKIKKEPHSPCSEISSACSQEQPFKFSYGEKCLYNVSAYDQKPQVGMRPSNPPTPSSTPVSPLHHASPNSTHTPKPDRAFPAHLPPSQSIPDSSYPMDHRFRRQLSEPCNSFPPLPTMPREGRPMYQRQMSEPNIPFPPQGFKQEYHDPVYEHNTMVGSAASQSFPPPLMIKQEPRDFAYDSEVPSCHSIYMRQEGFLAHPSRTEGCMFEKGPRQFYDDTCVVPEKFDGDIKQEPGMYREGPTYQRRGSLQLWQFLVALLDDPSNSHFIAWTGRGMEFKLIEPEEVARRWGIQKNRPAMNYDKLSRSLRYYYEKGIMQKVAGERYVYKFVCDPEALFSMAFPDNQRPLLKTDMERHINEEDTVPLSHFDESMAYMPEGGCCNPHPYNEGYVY
# ETV5, sequence (P41161 whole entry): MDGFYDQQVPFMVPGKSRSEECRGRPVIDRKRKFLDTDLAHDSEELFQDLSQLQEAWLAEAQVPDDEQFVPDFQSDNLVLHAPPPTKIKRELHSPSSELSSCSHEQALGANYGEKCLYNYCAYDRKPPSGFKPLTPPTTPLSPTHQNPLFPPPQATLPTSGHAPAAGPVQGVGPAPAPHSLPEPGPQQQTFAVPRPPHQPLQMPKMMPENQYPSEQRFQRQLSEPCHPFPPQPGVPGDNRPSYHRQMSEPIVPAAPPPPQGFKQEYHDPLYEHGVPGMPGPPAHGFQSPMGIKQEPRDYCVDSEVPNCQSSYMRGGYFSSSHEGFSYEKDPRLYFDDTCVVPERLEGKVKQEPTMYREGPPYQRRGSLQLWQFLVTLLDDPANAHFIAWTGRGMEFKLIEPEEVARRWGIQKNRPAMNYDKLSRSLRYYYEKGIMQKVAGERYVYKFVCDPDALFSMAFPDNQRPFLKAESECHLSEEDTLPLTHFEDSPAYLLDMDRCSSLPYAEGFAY
# CRX, sequence (O43186 whole entry): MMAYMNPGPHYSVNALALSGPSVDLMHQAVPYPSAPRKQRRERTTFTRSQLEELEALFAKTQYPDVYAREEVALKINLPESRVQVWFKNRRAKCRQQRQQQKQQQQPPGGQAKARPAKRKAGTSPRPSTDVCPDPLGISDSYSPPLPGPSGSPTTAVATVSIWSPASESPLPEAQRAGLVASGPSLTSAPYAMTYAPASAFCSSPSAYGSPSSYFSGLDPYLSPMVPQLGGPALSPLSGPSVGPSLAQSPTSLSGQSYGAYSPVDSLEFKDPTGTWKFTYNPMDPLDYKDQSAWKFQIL
# HSF1, sequence (Q00613 whole entry): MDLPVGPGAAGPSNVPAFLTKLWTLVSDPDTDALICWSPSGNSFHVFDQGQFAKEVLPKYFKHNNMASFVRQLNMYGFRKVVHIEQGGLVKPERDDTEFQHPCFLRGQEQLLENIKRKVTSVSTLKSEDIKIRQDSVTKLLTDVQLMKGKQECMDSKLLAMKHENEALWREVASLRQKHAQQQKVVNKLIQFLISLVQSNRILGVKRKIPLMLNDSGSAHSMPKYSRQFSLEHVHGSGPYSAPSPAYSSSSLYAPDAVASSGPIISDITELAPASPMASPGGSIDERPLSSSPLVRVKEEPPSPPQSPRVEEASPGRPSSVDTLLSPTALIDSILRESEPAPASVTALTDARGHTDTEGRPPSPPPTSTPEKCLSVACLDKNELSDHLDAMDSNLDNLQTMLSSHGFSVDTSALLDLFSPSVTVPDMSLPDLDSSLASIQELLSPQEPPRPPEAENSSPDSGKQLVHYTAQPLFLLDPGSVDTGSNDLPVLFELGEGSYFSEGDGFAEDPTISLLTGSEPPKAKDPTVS
sequence,measurement,setting,value
AGAAGC,binding signal,[1],"1.14 fold enrichment (6-mer frequency, TF over GST control)"
same,binding signal,[2],"1.12 fold enrichment (6-mer frequency, TF over GST control)"
same,binding signal,[3],"1.96 fold enrichment (6-mer frequency, TF over GST control)"
same,binding signal,[4],"1.28 fold enrichment (6-mer frequency, TF over GST control)"
same,binding signal,[5],"1.13 fold enrichment (6-mer frequency, TF over GST control)"
same,binding signal,[6],"1.07 fold enrichment (6-mer frequency, TF over GST control)"
same,binding signal,[7],"1.22 fold enrichment (6-mer frequency, TF over GST control)"
same,binding signal,[8],"1.09 fold enrichment (6-mer frequency, TF over GST control)"
same,binding signal,[9],"1.32 fold enrichment (6-mer frequency, TF over GST control)"
same,binding signal,[10],"1.11 fold enrichment (6-mer frequency, TF over GST control)"
same,binding signal,[11],"1.11 fold enrichment (6-mer frequency, TF over GST control)"
same,binding signal,[12],"1.17 fold enrichment (6-mer frequency, TF over GST control)"
same,binding signal,[13],"1.09 fold enrichment (6-mer frequency, TF over GST control)"
same,binding signal,[14],"1.15 fold enrichment (6-mer frequency, TF over GST control)"
same,binding signal,[15],"1.23 fold enrichment (6-mer frequency, TF over GST control)"
same,binding signal,[16],"1.18 fold enrichment (6-mer frequency, TF over GST control)"
same,binding signal,[17],"1.23 fold enrichment (6-mer frequency, TF over GST control)"
same,binding signal,[18],"1.14 fold enrichment (6-mer frequency, TF over GST control)"
